Inconclusive results are not listed. The source made the active and inactive calls. Unless noted, calls follow the shape of the dose curve; as a rule, active = well fitted curve in either direction with a large enough effect (not every such curve was filed as active); inconclusive = small, poorly fitted or top-dose-only effect, or another doubt; inactive = flat fitted curve, though single readings scatter.

Assay [1] can be described thus: AP1 Signaling Pathway (AID 357).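 Also: ME-180 reporter cells stimulated with EGF at its EC50 level; % is scaled to controls: 0 for no effect and ±100 for the full control effect.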 In outline:
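AP-1-bla ME-180 cells, Opti-MEM + 0.5% dialyzed FBS, plated overnight 37 °C. Cpd titration + EC50 EGF, 5 h 37 °C. CCF4 2.5 h RT; ex 405, em 460/530 ratio → %activity, AC50.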

Assay [2] has as its target Cytochrome P450 1A2 (Homo sapiens) (UniProt P05177). Description: p450-cyp1a2 (AID 410; calls by dose curve; also: potency is read from the fitted curve at half-maximal effect). A digest of the protocol:
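Read-out is luminescence from luciferin produced by CYP1A2 demethylation of Luciferin-ME (100uM, at Km). Detection reagent stopped the 60 min NADPH-dependent reaction; signals were normalized to 57 uM furafylline.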

Assay [3] can be described thus: NFAT Signaling Pathway (AID 444).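 Also: carbachol stimulus at about its EC50 of 1 µM final; % is scaled to controls: 0 for no effect and ±100 for the full control effect.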 Conditions: Jurkat NFAT-bla M1, carbachol, beta-lactamase ratio, 5 h; at 17.2 µM (top of the series) unless noted. In outline:
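Read-out: CCF4 FRET ratio (460 nm/530 nm) after 1 h RT dye loading, used for %activity and AC50 from titration series. Cells: Jurkat NFAT-β-lactamase/M1 line, treated with compound plus 1 uM carbachol for 5 h, 37 °C.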

The nature of assay [4]: Stat Signaling Pathway (AID 446).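 Also: ME-180 cervical cancer cells given 40 pM IL-6 alongside compound; SIE-controlled beta-lactamase reporter measured as 460/530 nm FRET emission ratio; % is scaled to controls: 0 for no effect and ±100 for the full control effect.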 In outline: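 Normalization used AC90 stimulation (300 pM IL-6) and AC90 inhibition (125 nM pan-JAK inhibitor at 40 pM IL-6). The underlying signal is SIE-driven beta-lactamase in ME-180 cells after 5 h IL-6 exposure with compound.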
The target of assay [5] is Mitogen-activated protein kinase 10 (Mus musculus) (UniProt Q61831). Description: JNK3 AlphaScreen Assay (AID 530).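 Also: kinase came from lysate of stimulated human HepG2 cells; signal reports phosphorylation of biotinylated GST-cJun 1-79 at Ser73 with 10 µM ATP; % is scaled to controls: 0 for no effect and ±100 for the full control effect.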 In outline: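 Kinase buffer: 20 mM Tris-HCl pH 7.6, 10 mM MgCl2, 1 mM DTT, 0.1 mM Na3VO4, 0.01% Tween-20; ATP 10 uM. Substrate biotin-GST-cJun(1-79), enzyme from activated HepG2 lysates. Detection by Ser73 phospho-antibody AlphaScreen.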
Assay [6] deals with 3',5'-cyclic-AMP phosphodiesterase 4B (Homo sapiens) (UniProt Q07343). Description: qHTS Assay for Inhibitors of PDE-IV (AID 607; active = well fitted activation curve with a large enough effect in the main read-out, with a control signal flat, not every such curve was filed as active; also: % of control where 0% means no effect). A digest of the protocol: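 HEK293 ACTOne cells with CNG channel (1000/well), endogenous PDE4; membrane potential dye, compounds up to 22.9 uM final. Fluorescence Ex 535/Em 590; RO 20-1724 (100 uM final) as reference.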
Chain of 3',5'-cyclic-AMP phosphodiesterase 4B (Homo sapiens) (Q07343 whole entry, looked up): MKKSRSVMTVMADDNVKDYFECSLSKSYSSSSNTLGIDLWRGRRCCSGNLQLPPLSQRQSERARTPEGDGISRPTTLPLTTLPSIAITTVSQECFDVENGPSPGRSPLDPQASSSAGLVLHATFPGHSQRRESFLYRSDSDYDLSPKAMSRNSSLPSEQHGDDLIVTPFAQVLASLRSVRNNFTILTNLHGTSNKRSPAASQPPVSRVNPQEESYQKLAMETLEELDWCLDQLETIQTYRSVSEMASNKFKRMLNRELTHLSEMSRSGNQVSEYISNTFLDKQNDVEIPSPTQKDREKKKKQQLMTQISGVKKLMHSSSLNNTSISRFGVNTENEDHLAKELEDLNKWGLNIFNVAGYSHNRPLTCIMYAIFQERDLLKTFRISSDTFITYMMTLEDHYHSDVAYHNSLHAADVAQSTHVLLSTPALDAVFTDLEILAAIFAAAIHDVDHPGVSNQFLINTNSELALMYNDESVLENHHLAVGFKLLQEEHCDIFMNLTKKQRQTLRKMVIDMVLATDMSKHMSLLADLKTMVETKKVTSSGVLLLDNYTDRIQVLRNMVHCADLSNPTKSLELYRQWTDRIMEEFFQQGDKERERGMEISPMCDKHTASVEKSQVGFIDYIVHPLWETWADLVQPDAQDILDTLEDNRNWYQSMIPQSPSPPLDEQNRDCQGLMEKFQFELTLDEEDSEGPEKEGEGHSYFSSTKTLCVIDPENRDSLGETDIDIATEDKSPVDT
(In general: qHTS replaces the single test concentration by a dilution series.)

Assay [7] can be described thus: qHTS Assay for Lipid Storage Modulators (AID 1519; calls by dose curve). The note with it: Drosophila S3 cells, BODIPY lipid droplet/cell ratio, laser cytometry, cells loaded with oleic acid; for activity change, negative = inhibition: at 25.7 µM (top of the series). A digest of the protocol: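 Cells seeded at 5,000 per well were treated with compounds over a concentration series and loaded with oleic acid (400 uM, as added). Lipid droplet fluorescence (488 nm excitation, 500-530 nm channel) was read by laser-scanning cytometry and normalized to 20 uM Triacsin C.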

Assay [8] is described as follows: S16 Schwann cell viability assay (CellTiter-Glo assay) (AID 624031; active = well fitted curve in the direction sought with a large enough effect; an effect the other way counts as inactive or inconclusive;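 also: native untransfected S16 rat Schwann cells; cellular ATP luminescence as a viability measure; plate controls were DMSO-treated cells for no effect and cell-free wells for full effect; nearly all actives have a fitted effect of over 70% in size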). A digest of the protocol:
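Concentration-effect curves come from CellTiter-Glo luminescence of S16 rat Schwann cells after 24 h compound exposure. Each reading was normalized to DMSO wells (0%) and wells without cells, and curves were ranked by r2 and response magnitude.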

A short description of assay [9]: S16 Schwann cell PMP22 intronic element firefly luciferase assay (AID 624032; active = well fitted curve in the direction sought with a large enough effect; an effect the other way counts as inactive or inconclusive;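 also: plate controls were DMSO for no effect and PTC124 positive control mean for full effect; nearly all actives have a fitted effect of over 30% in size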). A digest of the protocol: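 Luciferase reporter of PMP22 intronic-element expression in stably transfected S16 rat Schwann cells, read by ONE-Glo luminescence after 24 h compound exposure at 37 C. Activity scaled between DMSO (0%) and positive-control PTC124; concentration-effect curves quality-classified.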

Assay [10] can be described thus: qHTS profiling for inhibitors of Plasmodium falciparum proliferation (AID 504749; active = well fitted curve in the direction sought with a large enough effect; an effect the other way counts as inactive or inconclusive; also: potency is read from the fitted curve at half-maximal effect;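 as to activity, negative = inhibition: 0% = DMSO vehicle and full inhibition = artemisinin control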; as to all read-outs here: nearly all actives have a fitted effect of over 60% in size). Conditions: P. falciparum in erythrocytes, SYBR Green DNA, 72 h; for activity, negative = inhibition: at 12.8 µM (top of the series). In outline: (§1)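 In a 72 h erythrocytic culture (37 C, humidified, 5% CO2) at 2.5% hematocrit and 0.3% starting parasitemia, compounds were tested; SYBR Green I in detergent lysis buffer stained parasite DNA overnight.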

Assay [11] relates to 3D7. The description is as above. The note with it: P. falciparum in erythrocytes, SYBR Green DNA, 72 h; series mostly up to 12.8 µM. A digest of the protocol: as §1
In assay [12] the test system is AS120. The description is as above. The note with it: P. falciparum in erythrocytes, SYBR Green DNA, 72 h; series mostly up to 12.8 µM. In outline: as §1
Assay [13] deals with ATS189. Described as above. The note with it: P. falciparum in erythrocytes, SYBR Green DNA, 72 h; series mostly up to 12.8 µM. In outline:
as §1

For assay [14], the system named is CP217. The assay is described as above. Conditions: P. falciparum in erythrocytes, SYBR Green DNA, 72 h; series mostly up to 12.8 µM. In outline: as §1
The subject of assay [15] is CP247. The description is as above. Conditions: P. falciparum in erythrocytes, SYBR Green DNA, 72 h; series mostly up to 12.8 µM. A digest of the protocol: as §1
The subject of assay [16] is CP250. Described as above. Conditions: P. falciparum in erythrocytes, SYBR Green DNA, 72 h; series mostly up to 12.8 µM. In outline: as §1
Assay [17] has as its system SC27B. The assay is described as above. The note with it: P. falciparum in erythrocytes, SYBR Green DNA, 72 h; series mostly up to 12.8 µM. In outline: as §1
Assay [18] deals with Glucocorticoid receptor (Homo sapiens) (UniProt P04150). Description: GR-GFP Redistribution (AID 450;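 active = compounds whose dose series gives a full or clear partial fitted curve of increased nuclear translocation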; also: potency is read from the fitted curve at half-maximal effect). Conditions: U2OS GR-GFP nuclear translocation, laser cytometry, 2 h.
Chain of Glucocorticoid receptor (Homo sapiens) (P04150 whole entry, looked up, the tested form may be a part): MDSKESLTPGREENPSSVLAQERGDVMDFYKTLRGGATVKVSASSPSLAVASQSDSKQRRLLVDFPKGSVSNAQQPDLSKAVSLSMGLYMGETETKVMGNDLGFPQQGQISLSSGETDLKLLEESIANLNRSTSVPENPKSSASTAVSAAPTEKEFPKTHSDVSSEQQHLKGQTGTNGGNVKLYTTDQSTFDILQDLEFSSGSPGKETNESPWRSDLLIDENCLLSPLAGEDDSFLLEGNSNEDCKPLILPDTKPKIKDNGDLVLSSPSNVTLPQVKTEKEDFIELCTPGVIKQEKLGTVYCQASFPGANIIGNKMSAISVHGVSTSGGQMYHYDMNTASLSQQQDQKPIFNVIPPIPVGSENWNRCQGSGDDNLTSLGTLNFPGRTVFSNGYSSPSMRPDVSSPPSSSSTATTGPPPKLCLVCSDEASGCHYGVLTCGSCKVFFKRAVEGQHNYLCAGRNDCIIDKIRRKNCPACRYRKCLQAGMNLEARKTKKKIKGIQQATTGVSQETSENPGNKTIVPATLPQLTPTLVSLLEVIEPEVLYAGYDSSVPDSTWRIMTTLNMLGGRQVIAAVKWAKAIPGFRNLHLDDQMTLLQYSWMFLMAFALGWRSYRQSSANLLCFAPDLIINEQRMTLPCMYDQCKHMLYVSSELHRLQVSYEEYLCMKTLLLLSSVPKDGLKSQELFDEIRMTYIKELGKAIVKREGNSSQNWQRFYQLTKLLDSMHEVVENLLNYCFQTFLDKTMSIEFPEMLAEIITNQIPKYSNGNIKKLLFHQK
The target is the same in assay [19]. Nature of the assay: GR-EFC Redistribution (AID 451; calls by dose curve; also: potency is read from the fitted curve at half-maximal effect). Conditions: CHO-K1 GR-EFC translocation, beta-gal luminescence, 2 h. In outline: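 Translocation of GR-ED fusion to nuclear EA restores b-gal, read by luminescence after 1 h room-temperature detection. Engineered CHO-K1 biosensor cells, 1,000/well, exposed 2 h at 37 C to titrations up to 46 uM final.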
Assay [20] addresses Ubiquitin carboxyl-terminal hydrolase 1 (Homo sapiens) (UniProt O94782). Nature of the assay: Inhibitors of USP1/UAF1: Pilot qHTS (AID 504865; active = well fitted curve in the direction sought with a large enough effect; an effect the other way counts as inactive or inconclusive;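 also: rhodamine fluorescence freed from ubiquitin-rhodamine substrate followed over time; top concentration of the series differs between compounds; % is scaled to controls: 0 for no effect and ±100 for the full control effect; nearly all actives have a fitted effect of over 35% in size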). In outline: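 Kinetic fluorescence assay: 1nM USP1/UAF1, 15 min compound preincubation, then 150nM Ub-Rho; 480/540 nm.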
[21] abbreviates: measured here: cell count channel max response.
Where [22] appears, read: measured here: lipid channel max response.

Chain of Ubiquitin carboxyl-terminal hydrolase 1 (Homo sapiens) (O94782 whole entry, looked up): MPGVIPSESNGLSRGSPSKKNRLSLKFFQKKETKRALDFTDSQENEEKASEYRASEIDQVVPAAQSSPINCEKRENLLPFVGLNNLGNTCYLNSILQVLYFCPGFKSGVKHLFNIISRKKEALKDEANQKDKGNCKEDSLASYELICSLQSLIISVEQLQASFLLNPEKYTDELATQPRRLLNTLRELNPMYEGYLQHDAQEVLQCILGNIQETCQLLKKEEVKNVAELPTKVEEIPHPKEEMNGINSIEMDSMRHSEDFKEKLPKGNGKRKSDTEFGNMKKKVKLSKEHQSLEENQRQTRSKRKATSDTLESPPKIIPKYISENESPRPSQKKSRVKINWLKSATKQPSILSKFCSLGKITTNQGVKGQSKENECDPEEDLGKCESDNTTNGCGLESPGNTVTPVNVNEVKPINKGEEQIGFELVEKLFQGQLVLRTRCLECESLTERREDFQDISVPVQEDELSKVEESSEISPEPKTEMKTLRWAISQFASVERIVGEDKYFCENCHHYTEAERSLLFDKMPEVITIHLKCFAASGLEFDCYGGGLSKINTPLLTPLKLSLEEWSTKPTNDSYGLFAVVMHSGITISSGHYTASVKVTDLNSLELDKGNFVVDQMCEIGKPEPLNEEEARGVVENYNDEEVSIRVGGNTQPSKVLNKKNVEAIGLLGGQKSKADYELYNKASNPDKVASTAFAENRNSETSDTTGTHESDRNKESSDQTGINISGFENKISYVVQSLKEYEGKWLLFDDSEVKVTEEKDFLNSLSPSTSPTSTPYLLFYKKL
Chain of Cytochrome P450 1A2 (Homo sapiens) (P05177 whole entry, looked up): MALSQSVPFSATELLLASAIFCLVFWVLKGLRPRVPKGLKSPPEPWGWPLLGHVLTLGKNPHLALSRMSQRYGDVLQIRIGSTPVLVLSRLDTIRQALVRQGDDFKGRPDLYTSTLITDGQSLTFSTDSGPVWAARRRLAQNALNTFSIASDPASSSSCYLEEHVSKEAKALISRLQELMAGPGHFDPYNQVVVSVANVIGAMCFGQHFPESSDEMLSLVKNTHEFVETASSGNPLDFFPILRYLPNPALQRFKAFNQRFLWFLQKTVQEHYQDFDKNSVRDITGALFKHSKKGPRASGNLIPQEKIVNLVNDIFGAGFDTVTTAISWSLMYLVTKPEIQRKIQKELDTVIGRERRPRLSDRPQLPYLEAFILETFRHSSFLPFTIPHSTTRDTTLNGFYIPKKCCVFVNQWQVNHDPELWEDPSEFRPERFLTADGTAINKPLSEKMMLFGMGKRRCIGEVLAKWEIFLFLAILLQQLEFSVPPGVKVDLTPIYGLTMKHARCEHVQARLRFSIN

For `COCC(=O)Nc1c(I)c(C(=O)NC[C@@H](O)CO)c(I)c(C(=O)N(C)C[C@@H](O)CO)c1I`, the molecule was classed as inactive in [1], in [4], in [6] and in assay [8]. In addition, the Potency entry in assay [2], in assay [5], in [9], in [11], in assay [12] and in assay [13] was “inactive” in each case. For the same molecule, the Potency result in assay [14], in assay [15], in assay [16] and in assay [17] was “inactive” in each case. The activity change, negative = inhibition is 3.09% (inactive) in assay [3] and -0.947% (inactive) in assay [7]. Further, the max response in assay [7] (setting [21]) was -5.27%; in [7] (setting [22]), -9.01%. Further, the activity, negative = inhibition was -0.503% (inactive) in assay [10] (parasite line A) and -0.0954% (inactive) in assay [10] (parasite line B).
`Clc1ccc([C@H](Cn2ccnc2)OCc2csc3c(Cl)cccc23)c(Cl)c1`: the molecule was classed as inactive in [1], in [4] and in [8]. For the same molecule, the Potency in assay [2] is 6.31 µM (active); in assay [18], > 20.6 µM (inactive); in [19], > 20.6 µM (inactive); in assay [10] (parasite line B) it was 3.55 µM (active); in assay [11], 3.55 µM (active); in assay [12] it was 2.51 µM (active). Besides, the Potency in [17] was 4.47 µM (active). Moreover, the Potency result in assay [5] and in assay [20] was “inactive” throughout. Also, the activity change, negative = inhibition in [7] is 0.1% (inactive). The max response in assay [7] (setting [21]) was -11.9%; in [7] (setting [22]), -11.7%.
Consider `C=N[C@H](C(=O)N[C@@H]1C(=O)N2[C@@H]1SC(C)(C)[C@@H]2C(=O)O)c1ccccc1`, for which the molecule was called inactive in assay [1], in [4] and in assay [6]. Further, the Potency entry in [2], in assay [5] and in assay [20] was “inactive” each time. For the same molecule, the values for the activity change, negative = inhibition in assay [3] and in assay [7] were -0.342% (inactive) and -2.09% (inactive), respectively. Besides, the values for the max response in [7] (setting [21]) and in [7] (setting [22]) were -2.49% and -4.08%, respectively.
In the case of `NCC[C@H](O)C(=O)N[C@H]1C[C@@H](N)[C@@H](O[C@H]2O[C@@H](CN)[C@@H](O)[C@@H](O)[C@@H]2O)[C@@H](O)[C@@H]1O[C@H]1O[C@@H](CO)[C@@H](O)[C@@H](N)[C@@H]1O`, the outcome in assay [1], in assay [4] and in [6] was inactive. Further, the Potency result in assay [2] and in assay [5] was “inactive” throughout. Also, the activity change, negative = inhibition in assay [3] is -4.44% (inactive); in assay [7], -0.738% (inactive). In addition, the max response was 11.5% in assay [7] (setting [21]) and 11.3% in assay [7] (setting [22]).
Regarding `O=C(O)[C@@H](O)[C@@H](O)[C@@H](O)[C@@H](O)C(=O)O` (tested in a mixture with another compound), the molecule was called inactive in assay [1], in assay [4] and in [6]. For the same molecule, the Potency entry in assay [2] and in assay [5] was “inactive” each time. In addition, the activity change, negative = inhibition in assay [3] was -16.6% (inactive); in assay [7] it was -0.616% (inactive). Besides, the max response was -10.9% in [7] (setting [21]) and -7.78% in assay [7] (setting [22]).
For `CC(=O)[C@H]1CC[C@@H]2[C@H]3CC=C4C[C@@H](O)CC[C@]4(C)[C@H]3CC[C@]12C`, the result in assay [1], in assay [4] and in assay [6] was inactive. The Potency result in assay [2], in assay [5] and in [20] was “inactive” in each case. For the same molecule, the activity change, negative = inhibition was 3.47% (inactive) in assay [3] and -2.95% (inactive) in [7]. Also, the max response was -11.5% in assay [7] (setting [21]) and -15.2% in assay [7] (setting [22]).

Source of the values: PubChem BioAssay (NCATS).
